The record followed here is the supplement of paper PMC9950053.

SMILES strings stand for the structures. Counter-ions that a name gives are not always drawn.

The assay concerns Danio rerio larvae (5 dpf). The experiment in a line: startle (activity period 16 minus period 15, 20-s interval sound) minus DMSO control (percentage points); higher = stronger startle response than DMSO larvae. The note with it: 10 µM; exposure time: 3 h pre-incubation + 3 h imaging. As to the method:
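Wild-type 5 dpf zebrafish larvae (n=48 per drug, 96-well plates, 28.5 °C) were exposed to Tocris FDA-approved library compounds at 10 µM (0.1% DMSO) for 3 h before and 3 h during imaging. Images were taken every 6 s during visual (moving coloured lines) and acoustic stimuli, and larvae were tracked with the DeepLabCut-based Z-LaP Tracker. Each behavioural measure is the treated-group mean minus the DMSO vehicle control mean (n=844), in percentage points. This mapping covers compounds with 4-character plate codes.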
For `C=C1[C@H](CO)[C@@H](O)C[C@@H]1n1cnc2c(=O)[nH]c(N)nc21` [Entecavir], the startle came out at 3.99.
Then `NC(=O)c1ncn([C@@H]2O[C@H](CO)[C@@H](O)[C@H]2O)n1` [Ribavirin], with 2.04; and `CC(C)Nc1cccnc1N1CCN(C(=O)c2cc3cc(NS(C)(=O)=O)ccc3[nH]2)CC1` [Delavirdine mesylate], with -4.71.
Next, `Cc1cccc(C)c1OCC(C)N` (stereo not given) [Mexiletine hydrochloride]: 0.959; `NS(=O)(=O)Cc1noc2ccccc12` [Zonisamide]: 5.14.
Next, `CC(C)C(=O)OCC(=O)[C@@]12O[C@H](C3CCCCC3)O[C@@H]1C[C@H]1[C@@H]3CCC4=CC(=O)C=C[C@]4(C)[C@H]3[C@@H](O)C[C@@]12C` [Ciclesonide]: -5.21; `CC(C)N(CCCCOCC(=O)NS(C)(=O)=O)c1cnc(-c2ccccc2)c(-c2ccccc2)n1` [Selexipag]: 1.3; `Brc1c(NC2=NCCN2)ccc2nccnc12`: -5.57.
Regarding `C=CC(=O)N1CCC[C@@H](n2nc(-c3ccc(Oc4ccccc4)cc3)c3c(N)ncnc32)C1` [Ibrutinib], the startle was determined as 4.43.
Next, `CC(C)C(=O)Nc1ccc([N+](=O)[O-])c(C(F)(F)F)c1` [Flutamide]: -5.6; `NC(=O)N1c2ccccc2C=Cc2ccccc21` [Carbamazepine]: 3.47.
Then `Nc1cccc2c1CN(C1CCC(=O)NC1=O)C2=O` (stereo not given) [Lenalidomide], with -4.19; and `CN1CCC[C@@H]1CCO[C@](C)(c1ccccc1)c1ccc(Cl)cc1` [Clemastine fumarate], with -7.64.
For `Nc1nc(NC2CC2)c2ncn([C@H]3C=C[C@@H](CO)C3)c2n1` [Abacavir hemisulfate], the startle was 6.4.
For the compound `CNC(=O)c1ccccc1Sc1ccc2c(/C=C/c3ccccn3)n[nH]c2c1` [Axitinib], the startle is -7.2.
Then `CC(=O)O[C@H]1C(=O)[C@@]2(C)[C@H]([C@H](OC(=O)c3ccccc3)[C@]3(O)C[C@H](OC(=O)[C@H](O)[C@@H](NC(=O)c4ccccc4)c4ccccc4)C(C)=C1C3(C)C)[C@]1(OC(C)=O)CO[C@@H]1C[C@@H]2O` [Taxol], with 1.37.
Next, `CC/C(=C(\c1ccccc1)c1ccc(OCCN(C)C)cc1)c1ccccc1` [Tamoxifen citrate]: -1.09.
As to `COc1ccc([C@@H]2Sc3ccccc3N(CCN(C)C)C(=O)[C@@H]2OC(C)=O)cc1` [Diltiazem hydrochloride], the startle was 1.21.
Next, `COC(=O)C1=C(C)NC(C)=C(C(=O)OC(C)C)C1c1cccc2nonc12` (stereo not given) [Isradipine]: -8.8; `CC(=O)Oc1ccccc1C(=O)O` [Aspirin]: -4.
Then `CCCCCOC(=O)Nc1nc(=O)n([C@@H]2O[C@H](C)[C@@H](O)[C@H]2O)cc1F` [Capecitabine], with 1.06; and `CN/C(=N\CCSCc1nc[nH]c1C)NC#N` [Cimetidine], with 5.75.
Then `O=C(O)CCCc1ccccc1` [Sodium 4-Phenylbutyrate], with -5.61; and `CCOc1nc2cccc(C(=O)O)c2n1Cc1ccc(-c2ccccc2-c2nnn[nH]2)cc1` [Candesartan], with 11.2.
For `Cc1cccc(CN2CCN(C(c3ccccc3)c3ccc(Cl)cc3)CC2)c1` (stereo not given) [Meclizine dihydrochloride], the startle was -7.54.
Take `Nc1ncn([C@H]2C[C@H](O)[C@@H](CO)O2)c(=O)n1` [Decitabine]: the startle was -1.27.
Then `COc1c(C)c2c(c(O)c1C/C=C(\C)CCC(=O)O)C(=O)OC2` [Mycophenolic acid], with 3.04; and `CN(CCOc1ccc(NS(C)(=O)=O)cc1)CCc1ccc(NS(C)(=O)=O)cc1` [Dofetilide], with 0.253; and `CN1CCN(CCCN2c3ccccc3Sc3ccc(Cl)cc32)CC1` [Prochlorperazine dimaleate], with -8.12.
Then `CC(C)[C@H]1CC[C@H](C(=O)N[C@H](Cc2ccccc2)C(=O)O)CC1` [Nateglinide], with 3.17.
Then `COc1ccc(C[C@@H](C)NC[C@H](O)c2ccc(O)c(NC=O)c2)cc1` [Arformoterol tartrate], with -8.08.
With `CCOC(=O)N1CCC(=C2c3ccc(Cl)cc3CCc3cccnc32)CC1` [Loratidine], the startle came to 8.94.
In the case of `CC(C)c1nc(N(C)S(C)(=O)=O)nc(-c2ccc(F)cc2)c1/C=C/[C@@H](O)C[C@@H](O)CC(=O)O` [Rosuvastatin calcium], the startle is -0.514.
Next, `C[C@H]1C[C@@H]2[C@H]([C@@H](O)C[C@@]3(C)[C@H]2CC[C@]3(O)C(=O)CO)[C@@]2(C)C=CC(=O)C=C12` [Methylprednisolone]: 0.408; `Cc1cc(C2CCCCC2)n(O)c(=O)c1` [Ciclopirox]: -8.19; `Cc1ccsc1C(=CCCN1CCC[C@@H](C(=O)O)C1)c1sccc1C` [Tiagabine hydrochloride]: 7.31.
Next, `Cc1ccccc1C(=O)Nc1ccc(C(=O)N2CCCC(O)c3cc(Cl)ccc32)c(C)c1` (stereo not given) [Tolvaptan]: 4.33; `CC(CCc1ccc(O)cc1)NCCc1ccc(O)c(O)c1` (stereo not given) [Dobutamine hydrochloride]: -0.893.
Next, `Cc1ccc(-c2cc(C(F)(F)F)nn2-c2ccc(S(N)(=O)=O)cc2)cc1` [Celecoxib]: -8.09; `CC1=Nc2ccc(Cl)cc2S(=O)(=O)N1` [Diazoxide]: -4.34.
